In PubChem BioAssay one finds composite z-score and z-score data, which are given here for four molecules.

For assay [1], the system named is Wnt5a (protein binding on small-molecule microarray). As to the kind of experiment: Wnt5a binders on small-molecule microarray, primary screen, biophysical, 635/667 nm fluorescence (AID 1142).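 Also: fluorescence read at 667 nm with signal to noise per printed feature.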 The settings on record: 635 nm fluorescence, higher = more signal.
Assay [2] in a line: cell viability in Huh7 cells, primary screen, cytotoxicity control for HCV replication inhibitor project, CellTiter-Glo luminescence, basal, 48 h (AID 1143).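 Also: Huh7 hepatoma cells carrying a hepatitis C replication reporter with no stimulus; test concentration not given here.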 The settings on record: Huh7 HCV replicon, higher = more signal, called active from +8 up or from −8 down.
The nature of assay [3]: P. aeruginosa biofilm formation inhibitors, primary screen, PAO1 strain, BacTiter-Glo luminescence, LB-PBS (AID 1144). The settings on record: 12 h, higher = more signal.
The nature of assay [4]: CREB reporter modulators without forskolin, primary screen, cell-based, PC12, CRE-LacZ reporter, unstimulated (AID 1145). The settings on record: no forskolin, luminescence, 4.5 h, higher = more signal, called active from +8 up or from −8 down.
The nature of assay [5]: CREB reporter modulators under forskolin, primary screen, cell-based, PC12, CRE-LacZ reporter, forskolin-stimulated (AID 1146).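 Also: PC12 cells with 6xCRE LacZ reporter stimulated by forskolin 10 µM; beta-galactosidase reporter signal reflecting CREB driven transcription.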 Particulars: luminescence, 4.5 h, higher = more signal, called active from +8 up or from −8 down.
Assay [6] has as its target Streptavidin (Streptomyces avidinii) (UniProt P22629). As to the kind of experiment: streptavidin binders on small-molecule microarray, primary screen, artefact control for SMM compound annotation, biophysical, 635/667 nm fluorescence (AID 1147).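 Also: signal reflects streptavidin binding to arrayed compounds as a control protein.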 The settings on record: streptavidin binding, higher = more signal.
Assay [7] can be described thus: small-molecule binders of probe aInhba, primary screen, biochemical, small-molecule microarray, 635/667 nm fluorescence (AID 1148).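 Also: score merges 667nm spot fluorescence with signal-to-noise for antibody binding to printed compounds.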 Particulars: higher = more signal.
Assay [8] concerns the target Torsin-1A (Homo sapiens) (UniProt O14656). As to the kind of experiment: torsin A binders from cell lysate, primary screen, small-molecule microarray, wild-type, 635/667 nm (AID 1149). Particulars: COS7 hTOR1A-WT lysate, 635 nm fluorescence, higher = more signal.
The target is the same in assay [9]. The assay can be described thus: small-molecule binders of mutant TOR1A in lysate, primary screen, cell lysate, small-molecule microarray, COS7 lysate, 635/667 nm fluorescence (AID 1150).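 Also: score pools 667 nm emission and signal to noise measuring lysate protein binding.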 The settings on record: COS7 hTOR1A mutant lysate, 635 nm fluorescence, higher = more signal.
In assay [10] the test system is Sonic hedgehog protein (Shh). The assay can be described thus: small-molecule binders of Shh protein, primary screen, biochemical, small-molecule microarray, 635/667 nm fluorescence (AID 1151).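 Also: Shh protein binding to compounds spotted on small-molecule microarray slides; score combines spot fluorescence intensity with signal-to-noise across triplicate slides.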 The settings on record: small-molecule microarray binding, 635 nm fluorescence; higher = more signal.
Assay [11] is described as follows: E. coli DRC41 culture turbidity changes, primary screen, E. coli filamentation inducer project, strain DRC41, OD650, 48 h (AID 1152).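 Also: E. coli MC1000 strain DRC41 lacking acrAB efflux pump and sulA.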 Particulars: E. coli DRC41 (acrAB sulA), higher = more signal, called active from +8 up or from −8 down.
Assay [12] can be described thus: small-molecule binders of probe aLefty1, primary screen, biochemical, small-molecule microarray, 635/667 nm fluorescence (AID 1153).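 Also: score merges spot fluorescence with signal-to-noise ratio from the scanned slide images.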 The settings on record: higher = more signal.
Assay [13] is described as follows: PSAC antagonists in infected red cells, primary screen, cell-based, P. falciparum Indochina, OD700, 1 h (AID 1154). Particulars: P. falciparum Indochina infected RBC osmotic lysis, higher = more signal, called active from +8 up or from −8 down.
Assay [14] is described as follows: PSAC antagonists in infected red cells, primary screen, cell-based, P. falciparum Indochina, OD700, 2 h (AID 1155).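 Also: lysis reports solute entry through the parasite surface anion channel PSAC; channel blockers reduce lysis of infected cells.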 Particulars: P. falciparum Indochina infected erythrocytes, osmotic lysis OD700; higher = more signal, called active from +8 up or from −8 down.
Assay [15] is described as follows: osmotic lysis modulators in infected erythrocytes, primary screen, PSAC antagonist project, cell-based, P. falciparum Indochina, OD700, 3 h (AID 1156). The settings on record: higher = more signal, called active from +8 up or from −8 down.
A short description of assay [16]: PSAC antagonists in infected red cells, primary screen, cell-based, P. falciparum Indochina, OD700, 18 h (AID 1157). The settings on record: P. falciparum Indochina infected erythrocytes, osmotic lysis OD700, 18 h; higher = more signal, called active from +8 up or from −8 down.
Assay [17] is described as follows: modulators of S6 phosphorylation in cells, primary screen, cell-based, A549, cytoblot, luminescence, serum-stimulated (AID 1158).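 Also: serum-stimulated A549 lung adenocarcinoma cells; signal is phosphorylated S6 detected by cytoblot immunostaining with HRP secondary.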 Particulars: A549 phospho-S6 cytoblot, 5 h, higher = more signal.
For assay [18], the target named is NADPH oxidase 2 (Homo sapiens) (UniProt P04839). The assay can be described thus: NOX2-dependent H2O2 signal modulators, primary screen, NOX inhibitor project, cell-based, HEK293-NOX2, PMA-stimulated, Amplex Red fluorescence (AID 1159). Also: test concentration not given here. The settings on record: 45 min, higher = more signal, called active from +8 up or from −8 down.
The target of assay [19] is NADPH oxidase 4 (Homo sapiens) (UniProt Q9NPH5). As to the kind of experiment: NOX4-dependent H2O2 signal modulators, primary screen, NOX inhibitor project, cell-based, HEK293-NOX4, tetracycline-induced, Amplex Red fluorescence (AID 1160). The settings on record: 45 min, higher = more signal, called active from +8 up or from −8 down.
Assay [20] concerns the target NADPH oxidase 5 (Homo sapiens) (UniProt Q96PH1). As to the kind of experiment: NOX5-dependent H2O2 signal modulators, primary screen, NOX inhibitor project, cell-based, HEK293-NOX5, Amplex Red fluorescence (AID 1161). The settings on record: HEK293-NOX5, ionomycin, 45 min, higher = more signal.

Activity calls are given as the source filed them. Unless noted, no rule for the calls is given here.

NADPH oxidase 5 (Homo sapiens), sequence (Q96PH1 whole entry, looked up): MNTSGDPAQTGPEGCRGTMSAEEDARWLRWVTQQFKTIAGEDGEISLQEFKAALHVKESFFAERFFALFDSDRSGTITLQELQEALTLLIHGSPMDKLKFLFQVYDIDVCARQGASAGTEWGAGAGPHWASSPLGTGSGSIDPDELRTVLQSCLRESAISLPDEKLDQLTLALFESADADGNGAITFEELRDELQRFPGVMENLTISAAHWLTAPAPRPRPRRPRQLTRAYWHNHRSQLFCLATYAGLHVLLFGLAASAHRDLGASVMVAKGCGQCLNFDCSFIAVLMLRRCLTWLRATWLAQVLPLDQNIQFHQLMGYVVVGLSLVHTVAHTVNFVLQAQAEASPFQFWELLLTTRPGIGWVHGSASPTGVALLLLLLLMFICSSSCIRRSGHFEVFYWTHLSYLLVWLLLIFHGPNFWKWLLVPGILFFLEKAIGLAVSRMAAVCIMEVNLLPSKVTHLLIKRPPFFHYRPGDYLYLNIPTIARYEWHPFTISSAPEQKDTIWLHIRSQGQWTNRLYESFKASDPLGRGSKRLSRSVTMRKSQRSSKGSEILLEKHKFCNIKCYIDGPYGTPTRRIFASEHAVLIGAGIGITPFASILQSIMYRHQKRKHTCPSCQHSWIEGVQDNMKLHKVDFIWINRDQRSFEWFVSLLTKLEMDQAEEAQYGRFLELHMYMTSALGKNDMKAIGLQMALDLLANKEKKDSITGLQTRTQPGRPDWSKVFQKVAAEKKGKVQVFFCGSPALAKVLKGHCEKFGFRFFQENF
Torsin-1A (Homo sapiens), sequence (O14656 whole entry, looked up): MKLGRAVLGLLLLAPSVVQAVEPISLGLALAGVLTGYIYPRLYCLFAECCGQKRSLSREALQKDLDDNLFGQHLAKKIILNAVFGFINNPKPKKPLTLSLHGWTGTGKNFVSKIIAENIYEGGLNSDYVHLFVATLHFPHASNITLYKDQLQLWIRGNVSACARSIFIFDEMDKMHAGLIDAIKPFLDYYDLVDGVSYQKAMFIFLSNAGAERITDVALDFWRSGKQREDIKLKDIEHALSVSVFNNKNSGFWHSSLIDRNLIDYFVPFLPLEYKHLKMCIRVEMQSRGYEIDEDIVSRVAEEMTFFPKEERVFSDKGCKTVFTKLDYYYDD
NADPH oxidase 4 (Homo sapiens), sequence (Q9NPH5 whole entry, looked up): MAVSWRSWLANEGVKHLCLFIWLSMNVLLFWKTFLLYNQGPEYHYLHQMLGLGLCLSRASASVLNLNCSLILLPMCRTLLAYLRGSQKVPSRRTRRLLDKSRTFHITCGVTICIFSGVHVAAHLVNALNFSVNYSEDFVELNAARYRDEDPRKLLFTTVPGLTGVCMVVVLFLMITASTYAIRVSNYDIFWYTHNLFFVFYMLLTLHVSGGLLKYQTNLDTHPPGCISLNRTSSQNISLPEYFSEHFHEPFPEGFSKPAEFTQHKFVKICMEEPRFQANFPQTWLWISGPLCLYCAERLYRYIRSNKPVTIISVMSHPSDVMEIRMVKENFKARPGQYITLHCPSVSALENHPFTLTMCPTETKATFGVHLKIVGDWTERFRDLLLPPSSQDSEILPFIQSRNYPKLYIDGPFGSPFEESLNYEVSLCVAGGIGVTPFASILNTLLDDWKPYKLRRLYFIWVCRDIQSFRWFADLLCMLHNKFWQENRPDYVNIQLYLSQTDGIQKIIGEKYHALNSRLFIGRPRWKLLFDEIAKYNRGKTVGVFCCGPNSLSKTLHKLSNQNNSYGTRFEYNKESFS
NADPH oxidase 2 (Homo sapiens), sequence (P04839 whole entry, looked up): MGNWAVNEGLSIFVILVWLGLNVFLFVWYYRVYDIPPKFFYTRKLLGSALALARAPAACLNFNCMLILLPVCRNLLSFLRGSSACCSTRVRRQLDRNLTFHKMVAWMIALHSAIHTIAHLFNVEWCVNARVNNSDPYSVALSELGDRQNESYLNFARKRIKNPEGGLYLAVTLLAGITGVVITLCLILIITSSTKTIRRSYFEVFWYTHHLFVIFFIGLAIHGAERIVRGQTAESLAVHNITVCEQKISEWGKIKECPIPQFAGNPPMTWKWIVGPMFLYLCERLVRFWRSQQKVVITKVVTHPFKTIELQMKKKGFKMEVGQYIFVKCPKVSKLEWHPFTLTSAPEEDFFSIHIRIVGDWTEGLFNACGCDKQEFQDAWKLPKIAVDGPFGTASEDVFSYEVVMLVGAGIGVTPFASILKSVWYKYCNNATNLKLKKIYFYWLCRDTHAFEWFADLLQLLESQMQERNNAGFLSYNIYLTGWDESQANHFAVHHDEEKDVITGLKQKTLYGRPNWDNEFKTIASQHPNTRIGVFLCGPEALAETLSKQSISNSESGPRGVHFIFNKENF
Streptavidin (Streptomyces avidinii), sequence (P22629 whole entry, looked up): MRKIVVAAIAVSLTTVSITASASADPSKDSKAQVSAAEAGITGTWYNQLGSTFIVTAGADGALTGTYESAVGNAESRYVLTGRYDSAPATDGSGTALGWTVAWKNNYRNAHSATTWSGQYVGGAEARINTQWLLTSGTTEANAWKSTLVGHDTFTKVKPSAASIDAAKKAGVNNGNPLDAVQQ

On to `CN(C)CCCC[C@@H]1NC(=O)[C@@H]2C[C@H](C(=O)NCCCCCCNC(=O)CS)[C@H](c3ccc(O)cc3)N2C1=O`, for which the composite z-score in [1] is 0.412; in [6], -0.406; in [7], 0.257; with Torsin-1A (Homo sapiens) [8], 0.71; in the assay with Torsin-1A (Homo sapiens) [9], 0.702; in [10] it was 1.62. The same molecule returned a composite z-score in [12] of 0.0013. In addition, the z-score in assay [2] was -0.211 (inactive); in [3] it was -0.525 (inactive); in assay [4], 0.549 (inactive); in assay [5], 0.375 (inactive); in assay [11], -1.05 (inactive); in assay [13] it was 1.19 (inactive). The z-score in assay [14] was 0.284 (inactive); in assay [15], -1.22 (inactive); in [16], 0.0814 (inactive); in assay [17], 0.58; in assay [18], 0.559 (inactive); in [19], 0.781 (inactive). In assay [20], this molecule came in with a z-score of 0.873.
As for `O=C(NCc1ccccc1)[C@@H]1c2ccccc2C(=O)N(Cc2cc(C(F)(F)F)cc(C(F)(F)F)c2)[C@H]1c1ccc(CO)cc1`, the composite z-score in [1] is 0.145; in assay [6] it was 0.556; in assay [7], -0.0405; in the assay with Torsin-1A (Homo sapiens) [8], -0.137; with Torsin-1A (Homo sapiens) [9], 0.759; in [10], 1.93. Besides, the composite z-score in assay [12] was determined as 0.0004. For the same molecule, the z-score was -1.69 (inactive) in [2]; -1.69 (inactive) in [3]; 0.0387 (inactive) in assay [4]; 0.119 (inactive) in assay [5]; -0.0343 (inactive) in [11]; 2.87 (inactive) in assay [13]. Moreover, the z-score in assay [14] is 0.55 (inactive); in assay [15], 2.48 (inactive); in assay [16] it was 0.352 (inactive); in assay [17] it was -0.0959; in assay [18] it was 0.736 (inactive); in assay [19] it was 0.284 (inactive). This molecule came in with a z-score in assay [20] of 1.52.
Regarding `CC1CC/C=C\[C@H]2OC34C=CCN(C(C)(C)C)C(=O)[C@H]3N(CCCO)C(=O)[C@@H]4C2C(=O)O1` (stereo not given in full), the composite z-score is -0.0437 in [1]; -0.561 in assay [6]; -0.128 in assay [7]; 0.62 in the assay with Torsin-1A (Homo sapiens) [8]; 2.01 with Torsin-1A (Homo sapiens) [9]; -0.757 in assay [10]. Besides, the composite z-score in [12] was -0.0954. In addition, the z-score in [2] was -0.032 (inactive); in [3], 1.08 (inactive); in assay [4], 0.203 (inactive); in assay [5], -0.539 (inactive); in assay [11] it was 0.0581 (inactive); in assay [13], -0.022 (inactive). In addition, the z-score in [14] was 0.571 (inactive); in assay [15], -0.857 (inactive); in assay [16], 0.235 (inactive); in [17] it was 0.337; in assay [18], 0.78 (inactive); in assay [19], -2.14 (inactive). In assay [20], the z-score stood at 1.25.
For the molecule `C=CCNC(=O)[C@@H]1[C@H]2C(=O)O[C@H](c3ccccc3)[C@H](c3ccccc3)N2[C@H](c2ccc(OCCO)cc2)[C@@]12C(=O)Nc1ccc(C#CC3(O)CCCCCC3)cc12`, the composite z-score stood at 0.407 in [1]; 0.981 in assay [6]; 0.0082 in assay [7]; 0.507 with Torsin-1A (Homo sapiens) [8]; 0.827 with Torsin-1A (Homo sapiens) [9]; 0.938 in assay [10]. Also, in [12], the composite z-score is 0.239. The z-score is -5.36 (inactive) in assay [2]; -1.17 (inactive) in assay [3]; 0.155 (inactive) in assay [4]; 0.856 (inactive) in assay [5]; 0.668 (inactive) in [11]; 4.16 (inactive) in [13]. Besides, the z-score in [14] is 0.444 (inactive); in [15] it was 1.02 (inactive); in assay [16], -0.882 (inactive); in assay [17], 1.35; in [18], 0.385 (inactive); in assay [19], -1.05 (inactive). Moreover, in assay [20], the z-score is -1.63.
